# PfGluPho inh = PfG6PD (Plasmodium falciparum) enzyme inhibition; inhibition, % at 20 µM; AID 504690; PfGluPho enzyme, NADPH resazurin-diaphorase fluorescence; 350,000 tested, 0.78% active;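 active = inhibition reaching at least a set limit at 20 µM in the primary screen, cut at about 59% in these data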;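 note: 0% = DMSO wells with substrate and 100% = DMSO wells lacking glucose-6-phosphate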
# H9c2 protect = modulators protecting cardiomyocytes from myocardial damage | AID 588492 | H9c2 cardiomyocytes, H2O2 injury protection, ATPLite, 2 h | protection from H2O2 cell death, % at 20 µM | 360,000 tested, 0.63% active;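 active = compounds giving at least 50% protection of heart cells from peroxide-induced death in the single-dose screen, raw or plate-pattern-corrected value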;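 note: 0% = DMSO wells with peroxide and 100% = DMSO wells without peroxide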
# aDG glyco up = increases alpha dystroglycan glycosylation | Pro5-aDG cells, alpha-DG glycosylation AlphaScreen (IIH6); 0% Pro5, 100% B10-LARGE cell signal | activation, % at 10 µM | 360,000 tested, 0.22% active;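 active = activation of at least 8% versus controls, or a plate z-score of at least 8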;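 note: Pro5 are CHO cells carrying HIG-tagged alpha-DG that lacks glycosylation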
# CRFR2-BP ag = CRF-BP/CRF-R2 complex agonism. activation, % at 13.2 µM. 350,000 tested, 0.46% active. AID 588473. HEK293 CRF-R2/CRF-BP, calcium dye fluorescence (FLIPR); percent of saturating CRF peptide response;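 active = activation of at least 50%, plus an integration ratio under a set limit after plate pattern correction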;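 note: plate controls were neutral control wells without compound for no effect and CRF at EC100 for full effect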
# FAS-TE inh = blocks the thioesterase domain of human fatty acid synthase. 360,000 tested, 0.67% active. inhibition, % at 15 µM. P49327. recombinant FAS-TE, OMFH fluorogenic substrate, fluorescence endpoint;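 active = compounds whose normalised, plate-corrected inhibition of enzyme fluorescence in the single-dose primary screen is 50% or more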;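 note: 0% = DMSO with enzyme and 100% = substrate without enzyme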
# CRFBP-R2 block = CRF-BP/CRF-R2 complex antagonism | HEK293 CRF-R2/CRF-BP, CRF-induced calcium fluorescence | inhibition, % at 11.8 µM | 350,000 tested, 0.59% active;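 active = inhibition of the ligand-induced calcium signal above about 50% at the single tested concentration, limit read from the data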
# The depositor's hits bear a star; / = no result shown. Only some compounds are listed: those with a hit (about 3.2% of all), similar ones and a draw of the others.
SMILES,PfGluPho inh,H9c2 protect,aDG glyco up,CRFR2-BP ag,FAS-TE inh,CRFBP-R2 block
O=C(O)c1cccc2c1C(=O)N(Cc1ccccc1)C2,-13.0,1.0,0.3,0.2,-3.9,63.1*
O=C(CN1C(=O)C2CC=CCC2C1=O)Nc1ccc(F)cc1F (stereo unspecified),-11.9,15.4,-0.4,0.1,-4.2,-4.4
N#CC(C#N)=C1C=CC=CN1/C(=C\c1ccco1)C(=O)c1ccccc1,32.7,-13.6,-0.4,24.2,6.3,-27.2
COc1cc(/C=N/NC(=O)c2nc(C)cc(C)n2)ccc1O,-22.6,1.9,0.0,164.9*,-4.4,-156.6
Cc1ccc(C)c(-n2c3nc(=O)[nH]c(=O)c-3cc3cc([N+](=O)[O-])ccc32)c1,47.8,0.3,-0.4,61.4*,-4.7,-129.9
COc1ccc(NC(=S)N(Cc2cccnc2)Cc2cc3cc(OC)c(OC)cc3[nH]c2=O)cc1,1.9,65.9*,0.2,-0.3,4.2,14.5
Cc1cc(SCC(=O)Nc2cccc(S(N)(=O)=O)c2)c(C)cc1Br,-9.5,-20.8,0.5,1.8,10.2,102.9*
O=C(NC(C(=O)N/N=C/c1cccc2ccccc12)c1n[nH]c(=O)c2ccccc12)c1ccccc1 (stereo unspecified),14.5,15.6,-0.5,3.5,22.8,-17.5
O=C(NCC1CCCO1)c1cccc(S(=O)(=O)N2CCCCC2)c1 (stereo unspecified),-2.1,0.7,0.1,-0.6,-5.4,-5.9
CCOC(=O)/C(=N/Nc1ccccc1)Sc1nnc(CCc2ccccc2)n1-c1ccccc1,-0.1,0.0,0.2,0.1,-2.4,-27.3
CCc1nc2ccc(C(=O)Nc3ccc(NC(C)=O)cc3)cn2c1N(C)C(=O)Cc1ccccc1,/,9.2,-0.2,/,-3.9,/
Cc1ccc(-n2c(Cl)c(Cl)[nH]c(=O)c2=O)cc1,-6.3,-1.1,-0.3,-0.3,-5.8,50.8*
Cc1cc(NC(=O)Cc2ccsc2)ccc1Br,8.0,-9.8,0.1,1.6,6.6,4.9
CC(OC(=O)Cc1n[nH]c(=O)c2ccccc12)C(=O)Nc1ccc(Cl)cn1 (stereo unspecified),-5.8,58.1*,2.3,-1.8,1.6,2.9
O=C(C[C@@H]1C/C=C\C[C@H](Cc2ccc(F)cc2)C(=O)OCCNC1=O)NCCO,10.1,3.3,0.0,-1.5,-11.8,-3.8
Cc1cc2c(=Cc3ccc(N(C)C)cc3)c3ccccc3n2[n+]1C,27.4,-21.2,1.6,-1.1,-0.7,108.5*
COc1cc(/C=C(\C#N)C(=O)c2ccc(O)c(O)c2)cc(I)c1O,-9.9,62.5*,-0.1,187.8*,-0.6,-214.8
CC(C(=O)Nc1sccc1C(N)=O)N1C(=O)C2CC=CCC2C1=O (stereo unspecified),-7.9,-0.6,0.9,-3.4,-8.2,63.2*
CC1CCN(S(=O)(=O)c2nnc(NC(=O)c3cccc([N+](=O)[O-])c3)s2)CC1,113.0*,-6.1,-0.1,11.9,22.5,35.0
Cc1ccc(C)c(NC(=O)Cn2cnc3c(oc4ccccc43)c2=O)c1,-6.1,1.4,0.3,-4.3,-5.8,52.3*
CCOC(=O)C1=C(CCc2ccccc2)NC(=O)NC1c1cccc([N+](=O)[O-])c1 (stereo unspecified),2.0,-2.1,-0.2,0.7,22.0,58.3*
COc1ccc(C(=O)O/N=C(/c2ccccc2)c2ccncc2)cc1OC,-3.6,58.8*,0.3,-1.4,-8.0,0.9
CCCCN(C(=O)C1CCN(C(=O)c2ccccc2C)CC1)c1c(N)n(CC(C)C)c(=O)[nH]c1=O,-14.7,7.9,0.1,-0.8,-5.7,4.2
O=C(NCCc1ccccc1)C1CCN(S(=O)(=O)c2cccs2)CC1,-5.8,4.5,-0.2,-2.5,-0.2,-9.2
COc1ccc(C2C(C#N)=C(N)Oc3cc(C)n(Cc4ccco4)c(=O)c32)cc1 (stereo unspecified),23.0,3.2,-0.2,18.1,21.2,23.6
SMILES,PfGluPho inh,H9c2 protect,aDG glyco up,CRFR2-BP ag,FAS-TE inh,CRFBP-R2 block
CNc1ccccc(C(=O)/C=C/c2ccccc2OC)c1=O,51.5,51.2*,-0.1,0.0,-7.1,-5.2
Cc1ccc(CNC(=S)Nc2ccc(C)c([N+](=O)[O-])c2)cc1,0.0,-26.4,0.1,20.9,32.4,-1.2
O=S1(=O)CC(N2CCCCC2)C1CN1CCCCC1 (stereo unspecified),-6.1,-0.7,0.3,2.7,-8.5,-28.8
COc1ccc(CN2[C@@H](CC(C)=O)c3cc(C(F)(F)F)ccc3S2(=O)=O)cc1,5.8,-16.6,1.1,0.1,24.2,-5.4
Cc1ccc(S(=O)(=O)NNC(=O)C(O)(c2ccccc2C)c2ccccc2C)cc1,-7.7,1.9,0.3,-3.1,2.2,-27.7
O=C(NC(=S)NNC(=O)c1cccs1)c1ccc(Br)o1,-8.4,12.4,-0.1,71.3*,-5.0,19.2
COc1cc(OC)cc(C(=O)N[C@H](C(=O)NC2CCCc3ccccc32)C(C)C)c1 (stereo partly specified),11.3,7.1,0.1,-4.7,-0.1,2.3
O=[N+]([O-])c1ccccc1S(=O)(=O)N(CC1CO1)c1ccccc1 (stereo unspecified),-15.9,8.7,0.1,0.0,0.1,8.3
Cc1cccc(NC(=O)CSc2nc3[nH]ncc3c(=O)[nH]2)c1C,-15.1,3.2,-0.3,3.0,-12.9,50.6*
COc1cccc(C2/C(=C(\O)c3ccc4c(c3)OCCO4)C(=O)C(=O)N2Cc2cccnc2)c1 (stereo unspecified),-42.3,3.4,0.2,1.0,-0.6,-9.2
Cc1c(C(=O)NCC(C)C)sc2nc(-c3ccc(F)cc3)cn12,15.5,-1.4,0.3,-0.8,-8.2,-32.2
Oc1c(Cl)cc(Cl)cc1C=Nc1ccc(N2CCOCC2)cc1,22.7,65.3*,-0.3,2.6,-2.4,0.9
CC1(C)CC(NCCC(c2ccccc2)c2ccco2)CCO1 (stereo unspecified),2.7,2.1,0.1,-0.1,-8.2,96.7*
CCCN1C(=O)c2cc(C(=O)Nc3cccc(C(C)=O)c3)ccc2C1Nc1cccc(C(C)=O)c1 (stereo unspecified),2.3,51.9*,-0.2,1.7,5.6,15.0
CCOC(=O)N1CCN(S(=O)(=O)N2CCCC(C(=O)NCc3cccc(OC)c3)C2)CC1 (stereo unspecified),-0.3,7.9,0.0,-0.4,-0.7,-8.1
COc1ccc(NC(=O)N2CCCc3ccccc32)c(OC)c1,4.4,2.1,0.2,-1.8,-2.1,22.0
O=C(NCCc1ccccc1)C1CCC(=O)N(Cc2ccc(Cl)cc2)C1 (stereo unspecified),-6.5,-5.9,-0.3,-1.5,-1.4,-7.8
COc1ccccc1-c1nnc(NC(=O)c2ccc3c(c2)OCO3)s1,9.9,-14.7,-0.7,0.8,-4.0,-1.0
Fc1ccc2nncc(SCc3ccccc3Cl)c2c1,8.8,-5.8,0.7,-2.4,23.3,-17.8
Cn1c(=O)n(Cc2ccccc2Cl)c2ccccc21,-14.2,11.7,0.3,0.0,-1.6,52.5*
CCCNC(=O)c1ccc2c(=O)c(O)c(-c3ccc(C)cc3)[nH]c2c1,-7.2,53.9*,2.0,15.5,-2.7,-25.6
Cn1nnc2cc(NC(=O)Nc3cccc(C(F)(F)F)c3)ccc21,0.7,1.8,0.1,-0.7,-3.5,1.1
COc1ccc(S(=O)(=O)NNC(=O)c2csc(-n3nc(C)cc3C(F)(F)F)n2)cc1,-9.1,9.3,-0.1,-4.1,-2.8,61.5*

# Compound activity deposited in PubChem by Sanford-Burnham Center for Chemical Genomics.
